Results from PubChem BioAssay.
Inconclusive results are not listed. Activity calls are given as the source filed them.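 The calls were made as follows, unless noted: active = inhibition over a set limit, the all-compound mean plus 3 SD, in both replicate runs; inconclusive = over that limit in just one replicate run; inactive = at or under that limit in both runs.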

Assay: viability of PTEN-null HCT116 cells – cell-based, HCT116 clonal line, CellTiter-Glo, pilot screen (AID 824;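 active = viability at or below 27.92% in each of two runs, the all-compound median minus 4 SD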;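 also: 0% = 20 µM Hyamine control and 100% = vehicle cell control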)
Conditions: HCT116 PTEN-deleted viability, 60 h, at 10 µM, hits give low values

| Compound | viability |
| --- | --- |
| O=C1CC(N2CCN(C(c3ccccc3)c3ccccc3)CC2)C(=O)N1 (stereo not drawn) | 102% (inactive) |
| CCN(CC)CCNC(=O)Cn1cnc2sc(C)c(S(=O)(=O)N3CCOCC3)c2c1=O | 99.3% (inactive) |
| COc1ccc(C2CC(c3ccc(F)cc3)Nc3nc(N)nn32)cc1 (stereo not drawn) | 94.4% (inactive) |
| CCOc1ccccc1C(=O)NC1CCN(Cc2nnnn2C2CCCC2)CC1 | 98.9% (inactive) |
| CCOc1ccc(C(=O)Nc2c3c(nn2-c2ccc(C)cc2)CS(=O)C3)cc1OCC (stereo not drawn) | 104% (inactive) |
| Cc1ccc(-c2nn(C)c(=O)c3ccccc23)cc1CNC(=O)c1ccco1 | 72.9% (inactive) |
| O=C(CNS(=O)(=O)c1ccc(C(=O)N2CCCCC2)cc1)N1CCCCC1 | 90.8% (inactive) |
| CCOC(=O)CON1C(=O)C(C)(C)N(OCC(=O)OCC)C(=O)C1(C)C | 101% (inactive) |
| Cc1[nH]c2ccc(-c3n[nH]c(=S)n3C)cc2c1C | 93.3% (inactive) |
| Cc1onc(-c2ccccc2Cl)c1C(=O)OCN1C(=O)c2ccccc2C1=O | 99% (inactive) |
| CSC1=NCCN1C(=O)c1cccs1 | 99.3% (inactive) |
| O=C(C1CCC(CNc2c(N3CCCCC3)c(=O)c2=O)CC1)N1CCN(c2ccccn2)CC1 (stereo not drawn) | 99.1% (inactive) |
| CC1CCCN(c2nc3c(c(=O)[nH]c(=O)n3C)n2Cc2ccccc2Cl)C1 (stereo not drawn) | 81% (inactive) |
| COc1ccc(CC(=O)N2CC3(C)CC2CC(C)(C)C3)cc1OC (stereo not drawn) | 88.2% (inactive) |
| Cc1cccnc1NC(=O)c1c(O)c2ccccc2n(C)c1=O | 98% (inactive) |
| CCN(CC)P1(=O)OC(c2cc(OC)c(OC)c(OC)c2)=Nc2c1c(C)nn2-c1ccccc1 (stereo not drawn) | 92.8% (inactive) |
| CCOc1ccc(NC(=O)CSc2nnc(Cn3c(=O)sc4ccccc43)n2C)cc1 | 103% (inactive) |
| Cc1ccc(N(C(=O)CC2NC(=O)NC2=O)C2(C(=O)NC3CCCC3)CCCCC2)cc1 (stereo not drawn) | 93.7% (inactive) |
| Cn1c(NC(=O)Cc2ccc(F)cc2)cc(=O)n(C)c1=O | 95.4% (inactive) |
| COc1ccc(C2CC(=O)c3cnc(NC(=O)c4ccccc4)nc3C2)cc1OC (stereo not drawn) | 96.6% (inactive) |
| Cc1cccc(N2CCN(C(=O)C3CCN(c4nnc(-n5cccc5)s4)CC3)CC2C)c1 (stereo not drawn) | 45% (inactive) |
| O=C(NCc1ccccc1)c1cc(S(=O)(=O)N2CCOCC2)ccc1F | 93% (inactive) |
| O=C(CN1C(=O)C2C3C=CC(C3)C2C1=O)Nc1ccc2nccnc2c1 (stereo not drawn) | 95.2% (inactive) |

Assay: RAM pathway blockade in budding yeast – dse1pr::URA3 reporter, 5-FOA selection, pilot screen (AID 869);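 also: 0% = DMSO wells with no growth and 100% = 10 µM 1-NA-PP1 with full growth; RAM network block rescues cells from 5-FOA so hits raise OD615 growth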
Conditions: S. cerevisiae dse1pr::URA3 5-FOA growth, OD615, 2 d; at 10 µM; hits give high values; strain carries analog-sensitive mutant Cbk1 kinase

| Compound | inhibition |
| --- | --- |
| O=C(CCCN1C(=O)c2ccccc2C1=O)Nc1ccccc1C(=O)N1CCOCC1 | 0.11% (inactive) |
| COc1cccc(C2CC(=O)N3CN(c4ccccc4F)CSC3=C2C#N)c1 (stereo not drawn) | 2.96% (inactive) |
| C=CCNc1oc(Cc2cccc3ccccc23)nc1C#N | 1.04% (inactive) |
| O=C(c1ccccc1)c1ccc2nc(N3CCCCC3)c3nncn3c2c1 | 2.53% (inactive) |
| O=C(CSCC(=O)NC1CC1)Nc1ccccc1 | 0.03% (inactive) |
| Cc1ccc(N(C(=O)c2cccs2)C2C=CS(=O)(=O)C2)cc1 (stereo not drawn) | 1.96% (inactive) |
| COc1ccc(NC(=O)N(Cc2ccc(C)cc2)Cc2ccccn2)c(OC)c1 | 0.455% (inactive) |
| CC(=O)C(C)Oc1ccc2c3c(c(=O)oc2c1)CCCC3 (stereo not drawn) | 2.3% (inactive) |
| CC(=O)c1c(C)oc(C)c1CSCc1ccc(C(=O)O)o1 | 0.665% (inactive) |
| CCn1c(CNC(=O)C(C)(C)C)nc2ccccc21 | 1.73% (inactive) |
| Cc1cc(C)n(-c2nnc(C)n2/N=C/c2cc(Br)ccc2OCc2ccccc2)n1 | 0.37% (inactive) |
| CCC(=O)Nc1cccc(-c2nnc(SCC(=O)c3ccccc3)n2C)c1 | 0% (inactive) |
| O=C(COc1cccc2ccccc12)N1CCN(c2ccccc2)CC1 | 2.06% (inactive) |
| O=C(O)CSc1cccc2cccnc12 | 1.17% (inactive) |
| CN=C1SC(CC(=O)Nc2ccccc2F)C(=O)N1C (stereo not drawn) | 1.99% (inactive) |
| COc1ccc2[nH]c(C)c(CN3CCC(C)CC3)c(=O)c2c1 | 1.03% (inactive) |
| O=C(OCN1C(=O)c2ccccc2C1=O)c1ccco1 | 3.23% (inactive) |
| O=C1CC(N2CCN(C(c3ccccc3)c3ccccc3)CC2)C(=O)N1 (stereo not drawn) | 1.03% (inactive) |
| CCN(CC)CCNC(=O)Cn1cnc2sc(C)c(S(=O)(=O)N3CCOCC3)c2c1=O | 0.39% (inactive) |
| COc1ccc(C2CC(c3ccc(F)cc3)Nc3nc(N)nn32)cc1 (stereo not drawn) | 1% (inactive) |

| Compound | inhibition |
| --- | --- |
| CCOc1ccccc1C(=O)NC1CCN(Cc2nnnn2C2CCCC2)CC1 | 0.9% (inactive) |
| CCOc1ccc(C(=O)Nc2c3c(nn2-c2ccc(C)cc2)CS(=O)C3)cc1OCC (stereo not drawn) | 2.23% (inactive) |
| Cc1ccc(-c2nn(C)c(=O)c3ccccc23)cc1CNC(=O)c1ccco1 | 1.3% (inactive) |
| O=C(CNS(=O)(=O)c1ccc(C(=O)N2CCCCC2)cc1)N1CCCCC1 | -0.19% (inactive) |
| CCOC(=O)CON1C(=O)C(C)(C)N(OCC(=O)OCC)C(=O)C1(C)C | 0.38% (inactive) |
| Cc1[nH]c2ccc(-c3n[nH]c(=S)n3C)cc2c1C | 1.31% (inactive) |
| Cc1onc(-c2ccccc2Cl)c1C(=O)OCN1C(=O)c2ccccc2C1=O | 0.93% (inactive) |
| CSC1=NCCN1C(=O)c1cccs1 | 1.11% (inactive) |
| O=C(C1CCC(CNc2c(N3CCCCC3)c(=O)c2=O)CC1)N1CCN(c2ccccn2)CC1 (stereo not drawn) | -0.5% (inactive) |
| CC1CCCN(c2nc3c(c(=O)[nH]c(=O)n3C)n2Cc2ccccc2Cl)C1 (stereo not drawn) | 0.485% (inactive) |
| COc1ccc(CC(=O)N2CC3(C)CC2CC(C)(C)C3)cc1OC (stereo not drawn) | 2.62% (inactive) |
| Cc1cccnc1NC(=O)c1c(O)c2ccccc2n(C)c1=O | -0.005% (inactive) |
| CCN(CC)P1(=O)OC(c2cc(OC)c(OC)c(OC)c2)=Nc2c1c(C)nn2-c1ccccc1 (stereo not drawn) | 1.87% (inactive) |
| CCOc1ccc(NC(=O)CSc2nnc(Cn3c(=O)sc4ccccc43)n2C)cc1 | 0.83% (inactive) |
| Cc1ccc(N(C(=O)CC2NC(=O)NC2=O)C2(C(=O)NC3CCCC3)CCCCC2)cc1 (stereo not drawn) | -0.23% (inactive) |
| Cn1c(NC(=O)Cc2ccc(F)cc2)cc(=O)n(C)c1=O | 1.83% (inactive) |
| COc1ccc(C2CC(=O)c3cnc(NC(=O)c4ccccc4)nc3C2)cc1OC (stereo not drawn) | 0.895% (inactive) |
| Cc1cccc(N2CCN(C(=O)C3CCN(c4nnc(-n5cccc5)s4)CC3)CC2C)c1 (stereo not drawn) | 0.825% (inactive) |
| O=C(NCc1ccccc1)c1cc(S(=O)(=O)N2CCOCC2)ccc1F | 3.29% (inactive) |
| O=C(CN1C(=O)C2C3C=CC(C3)C2C1=O)Nc1ccc2nccnc2c1 (stereo not drawn) | 2.29% (inactive) |
